# Sampled rows, rich in hits. Any-hit rate of the full collection: about 19%.
# TDP1 cell CPT: DT40-hTDP1 cell growth loss with CPT | chicken DT40 Tdp1-/-;hTDP1 cells + 20 nM CPT, ATP luminescence, 48 h | Potency, µM (titrated, usually from 46.2 µM), without a hit: at the highest dose activity change, negative = growth inhibition, most hits filed as inhibitors | 12% of 420,000 active; note: potency is the fitted concentration of half-maximal effect; nearly all actives have a fitted effect of over 55% in size
#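 Chicken DT40 Tdp1-/- cells stably complemented with human TDP1 were seeded at 400 cells/well in medium containing 20 nM camptothecin, exposed to pin-transferred compounds, and grown at 37 °C for at least 48 hr. Viability was read as ATP luminescence.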
# IL1B secr inh: blocks inflammasome-driven IL-1 beta release; THP-1 LPS/ATP IL-1B secretion, AlphaLISA, 16 h; stronger effect = lower value; activity change, % at 57.5 µM; 4.7% of 360,000 active; AID 743279; in the data active = activity change below about -50%; inconclusive = mostly about -30% to -49%
#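 THP-1 cells pretreated 1 hr with compounds (up to 57.5 uM final), then stimulated with LPS (250 ng/mL final) plus ATP (1.25 mM final); secreted IL-1B measured by AlphaLISA after 16 hr, decreased signal indicating inhibition.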
# HT1080 IDH1KD tx: toxicity to HT-1080 IDH1 knockdown cells (counter line) | HT-1080 IDH1 knockdown viability, ATP luminescence, 48 h | Potency, µM (highest dose often 46.1 µM), for the others: top-dose activity, negative = toxicity, hits mostly cytotoxic | 2% of 360,000 active | AID 686971;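 note: potency is the fitted concentration of half-maximal effect; 0% = DMSO wells and -100% = cell-free medium wells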
#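 Luminescent ATP read-out (CellTiter-Glo, 10 min at room temperature) after 48 h compound exposure at 37 °C gave viability of IDH1-knockdown HT-1080 cells. Activity was normalised to DMSO and cell-free wells, then fitted as concentration-response curves.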
# TDP1 cell noCPT: qHTS for Inhibitors of human tyrosyl-DNA phosphodiesterase 1 (TDP1): qHTS in cells in absence of CPT; DT40 Tdp1-/- hTDP1 cells, no CPT, ATP luminescence, 48 h; Potency, µM (series often up to 46.2 µM), for the others: at the highest dose activity change, negative = growth inhibition, actives largely listed as inhibitors; 15% of 420,000 active; note: potency is the fitted concentration of half-maximal effect; nearly all actives have a fitted effect of over 55% in size
#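 Cells were dispensed at 400 per well, compounds added by pin tool, plates incubated ≥48 hr at 37 °C, then CellTiter-Glo added for 30 min at room temperature before luminescence reading. Line: DT40 Tdp1-/- complemented with hTDP1; camptothecin omitted.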
# HT1080-NT tox: kills 2HG-producing HT-1080-NT fibrosarcoma cells | HT-1080-NT fibrosarcoma viability, CellTiter-Glo ATP luminescence, 48 h | 1.6% of 360,000 active | AID 686970 | Potency, µM (doses to about 46.1 µM), for the others: at the highest dose activity, negative = less viability, most hits filed as cytotoxic;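 note: NT is the 2HG producing partner of a matched IDH1 knockdown line; potency is the fitted concentration of half-maximal effect; 0% = DMSO-treated cells and -100% = media-only wells without cells; nearly all actives have a fitted effect of over 55% in size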
#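 Compounds were tested in concentration-response format on HT-1080-NT cells for 48 hours at 37 degrees C. Cell viability came from CellTiter-Glo luminescence; curves were classified by r2, response magnitude and activity.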
# uPA generation: cell surface uPA generation inhibition | cell surface uPA generation assay, qHTS | Potency, µM (highest dose often 38.3 µM), for inactives: at the highest dose activity change, negative = inhibition, usual class: inhibitors | 0.31% of 330,000 active; active = well fitted inhibition curve with a large enough effect; inconclusive = small, poorly fitted or top-dose-only effect; inactive = no such curve, though single readings can be large or run the other way; tested in mouse RAW 264.7 cells; note: potency is the fitted concentration of half-maximal effect; nearly all actives have a fitted effect of over 55% in size
# The depositor's hits bear a star; ? = inconclusive; . = no result given; [ ] = dose if it differs, or a comment. Unless noted, calls come from the whole dose curve; as a rule, active = well fitted curve in the direction sought with a large enough effect; inconclusive = small, poorly fitted or top-dose-only effect, or another doubt; inactive = no such curve, though single readings can be large; an effect the other way counts as inactive or inconclusive. Unless noted, % is set by controls: 0 for no effect and ±100 for the full control effect.
SMILES,TDP1 cell CPT,IL1B secr inh,HT1080 IDH1KD tx,TDP1 cell noCPT,HT1080-NT tox,uPA generation
OC(c1cccnc1)c1ccc2c(c1)CN(Cc1cccc3c1OCO3)CCO2 (stereo not given),0%[9.04 µM],.,.,-19%,.,.
COc1ccccc1CNC(=O)c1ccc(N2Cc3cccc(OC)c3Oc3ncccc32)s1,15µM*,.,.,12µM*,.,.
CC(C)N1CCc2c(sc(NC(=O)Cc3ccccc3)c2C(N)=O)C1,-7%,?,9%,-22%,7%,-5%
COc1cc(=O)n2c(c1C(=O)N(C)Cc1nonc1C)CCN(C(=O)c1cc(C)ccc1C)CC2,6%,.,.,-4%,.,.
O=C(C[n+]1cc[nH]c1)c1ccc(Cl)cc1,-14%,15,17%,-20%,13%,0%
CC1=CC(C)(C)NC(=S)N1c1ccccc1C,?,23,-1%,26µM*,1%,-1%
Cc1cc(Nc2cccc(Cl)c2C)n2nc(Cc3ccccc3)nc2n1,?,.,.,-30%,.,.
Nc1cc(N)nc(SCC(=O)NC2CCCCCCC2)n1,-2%,1,-1%,17%,2%,7%
COc1cc(NC(=O)COc2cc(C)cc3oc(=O)c(C)c(C)c23)cc(OC)c1OC,-7%,13,-3%,6%,2%,8%
CCOc1ccccc1CNC(=O)c1c(C)oc2ncnc(N3CCOCC3)c12,-1%,.,.,-7%,.,.
CCCn1nnnc1NCc1ccccc1Cl,-2%,0,7%,-1%,-1%,-8%
Cc1ccccc1CN1C(=O)c2ccccc2Sc2ccc(C(=O)NC3CCCCC3)cc21,15µM*,.,.,16µM*,.,.
CN(c1cccc(Cl)c1)S(=O)(=O)c1cccc(C(=O)Nc2nc3ccccc3[nH]2)c1,21µM*,-62*,?,23µM*,?,-13%
CCOC(=O)c1cccc(-n2c(C)cc(C=O)c2C)c1,-3%,16,-9%,-30%,-2%,-3%
O=C(CN(Cc1cccs1)C(=O)CCC(=O)Nc1ccccn1)NCc1ccccc1,-5%,2,?,?,12%,2%
CN(C)CCCN(C(=O)COc1ccccc1)c1nc2cc3c(cc2s1)OCCO3,-7%,-1,1%,-30%,-1%,-9%
O=C(NCc1ccccc1)C(c1ccccc1)n1c(C2CC2)nc2ccccc21 (stereo not given),?,-8,-26%,?,-13%,.
CCOC(=O)Nc1cccc(OCC(=O)Nc2ccc(OC)cc2OC)c1,?,53,-10%,9.2µM*,17%,2%
COc1ccc(N(CC(=O)N2CCN(c3ccc(F)cc3)CC2)S(=O)(=O)c2c(C)nn(C)c2C)cc1,?,.,.,23µM*,.,.
c1coc(Cn2c(SCc3nc4ccccc4[nH]3)nnc2-c2cnccn2)c1,?,10,-3%,23µM*,-17%,-1%
O=C(O)CCCC(=O)Nc1ccn(-c2ccccc2)n1,18µM*,47,-4%,?,-1%,2%
CCCN1C(=O)SC(CC(=O)Nc2cccc3ccccc23)C1=O (stereo not given),16µM*,19,3%,16µM*,-1%,-4%
CCN1CCCC1CN(Cc1cc2ccc(C)cc2[nH]c1=O)C(=S)Nc1ccc(OC)cc1OC (stereo not given),?,-52*,?,?,?,-2%
Cc1ccc(-c2nnc(Nc3ccc(S(N)(=O)=O)cc3)c3ccccc23)cc1S(=O)(=O)N1CCCCC1,-18%,.,.,0%,.,.
Cc1ccc(N2CCN(C(=O)C(=O)c3ccc4c(c3)OCO4)CC2)cc1,-8%,-4,12%,1%,-1%,.
